Data on 32 compounds can be found in PubChem BioAssay AID504637 (National Center for Advancing Translational Sciences (NCATS), 2011).

Each structure is given as a SMILES string. Out of some 1,100 compounds screened, about 430 (39%) were called active. About 44% were inconclusive and are not listed. The set was probably picked from earlier hits. Only a selection was taken, and actives are over-represented in it overall. Unmarked numbers belong to inactive results. Calls come from the whole dose curve; as a rule, active = well fitted inhibition curve with a large enough effect; inconclusive = small, poorly fitted or top-dose-only effect, or effect the other way; inactive = flat fitted curve, though single readings scatter.
Potency is the fitted concentration of half-maximal effect.

Sequence of ATP-dependent 6-phosphofructokinase (Trypanosoma brucei brucei) (O15648 whole entry, looked up): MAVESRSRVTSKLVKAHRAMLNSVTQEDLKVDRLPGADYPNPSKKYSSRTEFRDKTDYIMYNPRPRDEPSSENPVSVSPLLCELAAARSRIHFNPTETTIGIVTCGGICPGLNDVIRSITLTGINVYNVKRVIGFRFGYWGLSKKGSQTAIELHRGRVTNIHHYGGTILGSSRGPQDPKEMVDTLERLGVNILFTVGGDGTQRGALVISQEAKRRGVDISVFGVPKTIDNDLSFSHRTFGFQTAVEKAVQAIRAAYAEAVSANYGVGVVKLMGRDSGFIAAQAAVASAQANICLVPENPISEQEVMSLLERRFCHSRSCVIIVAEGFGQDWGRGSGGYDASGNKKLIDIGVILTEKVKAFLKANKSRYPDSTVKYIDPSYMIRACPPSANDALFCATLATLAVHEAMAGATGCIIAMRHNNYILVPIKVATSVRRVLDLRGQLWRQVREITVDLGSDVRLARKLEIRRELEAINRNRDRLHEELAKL

In the experiment the target is ATP-dependent 6-phosphofructokinase (Trypanosoma brucei brucei) (UniProt O15648). Briefly: Inhibitors of T. brucei phosphofructokinase: Hit Validation.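 For activity change, negative = inhibition: plate controls were full PFK enzyme control for no effect and no enzyme control for full effect.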 Note: nearly all actives have a fitted effect of over 60% in size. The conditions noted are these: purified T. brucei PFK, ADP-Glo luminescence, 45 min; series mostly up to 57.5 µM; activity change, negative = inhibition: at the top concentration. The source says:
NCGC Assay Overview: Various species of the protozoan family Trypanosomatidae are responsible for a range of serious human diseases in tropical and subtropical areas of the world. […] Many of the disorders caused by trypanosomatids are fatal if left untreated, but most currently used drugs are inefficient and toxic. […] Oxidative metabolism involving the mitochondrial tricarboxylic acid cycle and oxidative phosphorylation are repressed in these parasites, and recent RNA interference (RNAi) experiments have shown that even partial depletion of certain individual glycolytic enzymes can lead to the death of cultured parasites. One such glycolytic enzyme, phosphofructokinase (PFK), catalyzes the formation of fructose-1,6-bisphosphate (F1,6BP) and ADP from fructose-6-phosphate (F6P) and ATP, and in many metabolic circumstances makes an important contribution to the control of flux through the glycolytic pathway. As a specific glycolytic target, PFK is particularly attractive as it catalyzes the first irreversible step in glycolysis, and structural and kinetic studies have shown very substantial and essential differences from corresponding host enzymes, allowing for the discovery of parasite-selective inhibitors. The goal of this screen is to find small-molecule inhibitors of T. brucei PFK using a biochemical assay that measures PFK activity as a function of ADP production. A luminescence-based assay for T. brucei PFK activity has been developed which uses luciferase to detect production of ADP. Traditional luciferase-based nucleotide detection reagents rely on ATP production as a direct substrate for the luciferase reaction; however, PFK catalyzes the transfer of a phosphate from ATP to F6P, resulting in the net depletion of ATP. To directly measure the ADP product of the PFK reaction, we used the ADP-Glo detection kit (Promega), which utilizes two separate reactions to 1) deplete all remaining uncatalyzed ATP and 2) convert all remaining ADP to ATP, which is then detected through a traditional luciferase-coupled reaction. Compounds were screened as a concentration-titration series that ranged from 57uM to 0.7nM. 1. Verlinde, C.L., et al., Glycolysis as a target for the design of new anti-trypanosome drugs. Drug Resist Updat, 2001. 4(1): p. 50-65. 2. Albert, M.A., et al., Experimental and in silico analyses of glycolytic flux control in bloodstream form Trypanosoma brucei. J Biol Chem, 2005. 280(31): p. 28306-15. 3. […] J Mol Biol, 2009. 385(5): p. 1519-33. NIH Molecular Libraries Probe Production Network [MLPCN] NIH Chemical Genomics Center [NCGC] Grant: 1 R03 MH092153-01 PI Name: Malcolm Walkinshaw, University of Edinburgh
NCGC Assay Protocol Summary: Substrate buffer was dispensed into white, solid 1536-well plates at 3uL/well in 0.1M triethanolamine (TEA) buffer, pH 8.0, containing final concentrations of 5 mM MgCl2, 0.01% Tween20, 0.5 mM fructose-6-phosphate (F6P) and 0.1mM ATP. Then, 23 nL of compounds or DMSO were delivered to each well using a pin tool. One uL T. brucei PFK (0.1M TEA, 0.01% Tween20, 0.1% bovine serum albumin (BSA) and 1.25nM PFK, final concentrations) was then dispensed, and plates were incubated at room temperature for 45 min. The luminescent detection reagent, ADP-Glo (Promega), was then added in two steps: the first reagent, ADP-Glo (which converts remaining uncatalyzed ATP), was added at 2.5uL/well and incubated for ten minutes at room temperature, and the second component, Kinase Detection reagent (which converts ADP to ATP as a substrate for luciferase-based luminescence), was added immediately after at 5uL/well, followed by one final ten minute room temperature incubation. The plates were measured on a ViewLux plate reader for luminescent signal using a clear filter with a one second exposure. The %Activity was determined from the corrected luminescence values. […]
(In general: ADP-Glo first removes unused ATP, then detects ADP through luciferase.)
As to `O=C(NCc1ccc(Cl)c(Cl)c1)c1cccnc1`, the Potency was 26.9 µM (active).

In the case of `C=C1c2c(Cl)ccc(O)c2C(O)=C2C(=O)[C@]3(O)C(O)=C(C(N)=O)C(=O)[C@@H](N(C)C)[C@@H]3[C@@H](O)C12` (some centres not stated), the “activity change, negative = inhibition” value is -15.8%.

Turning to `OCCN1CCN(C(=S)c2ccc(-c3ccccc3)cc2)CC1`, the Potency is 26.9 µM (active).

With `O=C1CSC(=S)N1/N=C/c1ccc(O)c([N+](=O)[O-])c1`, the “activity change, negative = inhibition” value is -1.08%.

As for `Cc1nn(Cc2ccc(Cl)c(Cl)c2)c(C)c1NC(=O)c1cc(C2CC2)on1`, the Potency was 12 µM (active).

On to `O=C(COC(=O)CCC(=O)c1cccs1)NCc1ccco1`, for which the “activity change, negative = inhibition” value is -18.7%.

`COc1ccc(N/C=C(\C2OC(=O)c3ccccc32)[N+](=O)[O-])cc1` (configuration not stated): the “activity change, negative = inhibition” value was -3.4%.

On to `C=C(C)C(=O)Nc1cccc(C2=NOC3(C2)C[C@H](C(N)=O)N(C(=O)C(c2ccccc2)c2ccccc2)C3)c1` (some centres not stated), for which the Potency was 1.9 µM (active).

As for `FC(F)(F)C1CCCN(c2nsc3ccccc23)C1` (configuration not stated), the Potency was 4.26 µM (active).

As to `O=C(CSc1nc(O)c(Cc2ccccc2)c(=O)[nH]1)Nc1nc2c(s1)CCCC2`, the Potency is 16.9 µM (active).

`O=c1[nH]c2ccccc2n2c(-c3ccccc3)nnc12`: the Potency was 13.5 µM (active).

`N#Cc1cccc(CSc2ncnc(N)n2)c1`: the Potency is 26.9 µM (active).

For the compound `Cc1c(C)c2ccc(OCC(=O)N3CCN(c4cccc(Cl)c4)CC3)cc2oc1=O`, the Potency was 8.49 µM (active).

Take `O=C1CSC(=S)N1c1ccc(Cl)c(Cl)c1`: the “activity change, negative = inhibition” value is -15.2%.

Regarding `Cc1ccc(CC(=O)Nc2ccc(S(=O)(=O)N3CCOCC3)cc2)cc1C`, the “activity change, negative = inhibition” value was -29.8%.

Consider `O=C(Cc1ccc(Cl)c(Cl)c1)Nc1ccc(SC(F)F)cc1`, for which the Potency is 23.9 µM (active).

Turning to `Cn1sc(=O)c2cc(S(=O)(=O)NC3CC3)ccc21`, the Potency was 21.3 µM (active).

Turning to `Cn1nnnc1NCc1ccc(Cl)c(Cl)c1`, the Potency is 23.9 µM (active).

In the case of `Cc1ccc(-c2nn(-c3ccccc3)cc2/C=C2\SC(=S)N(CCCCCC(=O)O)C2=O)o1`, the Potency was 30.1 µM (active).

Take `Cc1cccc(-n2c(N)c(C(=O)N3CCN(C)CC3)sc2=S)c1`: the Potency was 13.5 µM (active).

On to `Cc1ccc(NC(=O)c2cc(-c3ccc(C)o3)nc3ccccc23)nc1`, for which the Potency was 12 µM (active).

Consider `COC(=O)CC(=O)N1CCN(c2ccc(Cl)c(Cl)c2)CC1`, for which the Potency was 26.9 µM (active).

In the case of `Cc1ccccc1CN1C[C@@H]2C[C@@H](c3cn(C)nc3-c3ccccc3)N3CCC[C@@]23C1=O`, the “activity change, negative = inhibition” value was -23.6%.

As to `O=C(Cc1ccc([N+](=O)[O-])cc1)N/N=C/c1ccco1`, the Potency is 23.9 µM (active).

`O=[N+]([O-])c1c(NCCO)cc(Sc2nc3ccccc3s2)c2nonc12`: the Potency is 1.51 µM (active).

As to `Cc1nc(N)nc(SCc2ccc([N+](=O)[O-])cc2)c1N`, the Potency was 19 µM (active).

Regarding `C=CC1=C(C(=O)O)N2C(=O)[C@@H](NC(=O)/C(=N\OCC(=O)O)c3csc(N)n3)[C@H]2SC1`, the Potency is 4.26 µM (active).

For the compound `O=[N+]([O-])/C=C/c1ccc2c(ccn2Cc2ccccc2)c1`, the Potency was 23.9 µM (active).

As to `O=c1[nH]c(=S)[nH]c2[nH]c(=S)[nH]c12`, the Potency is 1.9 µM (active).

With `O=c1ccnc(Nc2ccc(Cl)cc2)[nH]1`, the Potency was 30.1 µM (active).

Take `CC(C)(C)c1nnc(NC(=O)C2c3ccccc3Oc3ccccc32)s1`: the Potency is 26.9 µM (active).

As for `CCn1nc(C(=O)NNS(=O)(=O)c2cc(/C=C/C(=O)O)cc(OC)c2OC)c2ccccc2c1=O`, the “activity change, negative = inhibition” value is -8.81%.
